Among the data in PubChem BioAssay (NCATS) are Potency values, retold here.

Inconclusive results are not listed. Where a call stands in place of a potency, no number is given. Active and inactive are the calls of the source. The call rests on the fitted dose curve; in most records, active means well fitted inhibition curve with a large enough effect; inconclusive means small, poorly fitted or top-dose-only effect; inactive means flat fitted curve, though single readings scatter.

Calcium and integrin-binding protein 1 (Homo sapiens), sequence (Q99828 whole entry, looked up): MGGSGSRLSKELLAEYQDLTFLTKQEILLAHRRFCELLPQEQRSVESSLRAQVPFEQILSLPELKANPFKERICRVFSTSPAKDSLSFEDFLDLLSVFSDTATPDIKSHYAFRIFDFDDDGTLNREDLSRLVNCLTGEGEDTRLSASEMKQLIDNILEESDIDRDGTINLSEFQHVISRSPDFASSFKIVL

For the test, the target named is Calcium and integrin-binding protein 1 (Homo sapiens) (UniProt Q99828). The experiment in a line: Primary qHTS for Identification of Calcium Integrin Binding Protein 1 (CIB1) Competitor (AID 1508620).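 Further: GST tagged CIB1 binding a fluorescein labelled alphaIIb integrin peptide tracer; top concentration of the series differs between compounds.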 Conditions: CIB1-GST / FITC-alphaIIb peptide fluorescence polarization; series mostly up to 114 µM. A digest of the protocol:
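CIB1-GST (1 uM final) and compound incubated 15 min at room temperature before adding FITC-alphaIIb peptide tracer (100 nM final). Competition for binding read by fluorescence polarization (ex 480, em 540) after another 15 min at room temperature.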
(In general: Quantitative high-throughput screening tests each substance at several concentrations.)
As for `N#Cc1cccc(CSc2nc3ncc(Br)cc3[nH]2)c1`, the Potency entry is “inactive”.
As for `Cc1ccc(NC(=O)CSc2nnc(-c3cccc([S+](=O)([O-])N4CCCC4)c3)n2-c2c(C)cccc2C)cc1`, the Potency entry was “inactive”.
With `COc1cccc(-c2nnc3n2N=C(c2c(OC)cccc2OC)CS3)c1`, the Potency entry was “inactive”.
To `N#CN1CCC(NS(=O)(=O)c2cccc(F)c2)C1` (stereo not given) belongs “inactive”; to `COC(=O)c1cccc(-c2noc(-c3ccccc3F)n2)c1`, “inactive”; to `COc1ccc(-c2nc3ccccc3c(=O)n2Cc2ccccc2)cc1OCc1ccc(NC(C)=O)cc1`, “inactive”.
With `CC(C)(C)Cc1nnc(NC(=O)CSc2ccccc2)s1`, the Potency result was “inactive”.
Turning to `CC(C)(C)OC(=O)N1CCN(c2ccc(NCc3occc3-c3ccc(C#N)cc3)cc2)CC1`, the Potency result is “inactive”.
As for `Cc1cc(C)nc(NC(=S)N2CCN(c3ncc(Cl)cc3Cl)CC2)c1`, the Potency result is “inactive”.
To `COc1ccc(CN(Cc2ccccc2)S(=O)(=O)c2ccccc2)cc1COc1ccc(NC(C)=O)cc1` belongs “inactive”.
Turning to `c1ccc(OCc2nnc3ccc(-c4ccccc4)nn23)cc1`, the Potency entry was “inactive”.
The result for `O=C(NCCc1nc2ccccc2n1CCOc1ccc(F)cc1)C1CCCCC1` reads “inactive”.
Consider `N#Cc1nc(-c2cccc3ccccc23)oc1N`, for which the Potency entry is “inactive”.
On to `Cc1ccc(Cl)cc1NS(=O)(=O)c1cc2c(cc1F)NC(=O)CC2`, for which the Potency entry was “inactive”.
For the compound `NC(=O)c1c(-c2ccccc2)no[n+]1[O-]`, the Potency entry was “inactive”.
On to `Cn1nnnc1Sc1ncnc2scc(-c3cc4ccccc4o3)c12`, for which the Potency result was “inactive”.
To `CC(=O)N[C@H](C(=O)N[C@@H](C)C(=O)N[C@H](C#N)CC(=O)O)C(C)C` belongs “inactive”; to `C[C@H](NC(c1ccc(F)cc1)c1ccc2cccnc2c1O)c1ccccc1` (stereo not given in full), “inactive”; to `COc1ccccc1-c1nc(NCc2ccc(-c3cccnc3)cc2)c2ccccc2n1`, “inactive”.
With `Fc1cccc(CNc2ncnc3ccc(-c4ccc5c(c4)OCO5)cc23)c1`, the Potency result was “inactive”.
To `COc1ccc(C2Nc3ccccc3C(=O)N2Cc2ccccc2)cc1COc1ccc(Cl)cc1` (stereo not given) belongs “inactive”; to `O=C(Nc1ccc(Cl)c(Cl)c1)N1CCN(c2ccncc2)CC1`, “inactive”.
To `Cc1cc(C)n2ncc(C(=O)Nc3ccc(C(C)(C)C)cc3)c2n1` belongs “inactive”.
The result for `COc1ccccc1NC(=O)C1=C(C)NC(Nc2nc3ccccc3o2)=NC1c1ccccc1Br` (stereo not given) reads “inactive”.
For the compound `COc1cccc(C2c3c(ncn(-c4ccccn4)c3=N)Oc3ccc4ccccc4c32)c1` (stereo not given), the Potency result is “inactive”.
The result for `COc1ccc(C2Nc3ccccc3C(=O)N2Cc2ccccc2)cc1COc1ccccc1OC` (stereo not given) reads “inactive”; that for `COc1ccc(C2c3c(nc(Cc4ccccc4)[nH]c3=O)Oc3ccc4ccccc4c32)cc1OC` (stereo not given), “inactive”.
As to `O=S1(=O)N=C(Oc2ccccc2-c2ccccc2)c2ccccc21`, the Potency entry was “inactive”.
Take `O=C1CCCC2=C1C(c1[nH]ncc1Cl)NC(=NCCc1cccnc1)N2` (stereo not given): the Potency result was “inactive”.
As for `CC(C)CC(O)C(=O)Nc1cc(C(F)(F)F)ccc1Cl` (stereo not given), the Potency result was “inactive”.
As to `O=C(Cc1ccc(Cl)c(Cl)c1)Nc1ccc(S(=O)(=O)NCc2ccco2)cc1`, the Potency entry is “inactive”.
With `O=C(O)c1ccc(O)c2ncc(N3CCCN(CCc4ccncc4)CC3)cc12`, the Potency entry is “inactive”.
As to `Cc1cc(N[S+](=O)([O-])c2cc3c(cc2Cl)CCC(=O)N3)ccc1Cl`, the Potency entry was “inactive”.
`Nc1nc(NCc2ccc(-c3cccnc3)cc2)c2ccccc2n1`: the Potency result is “inactive”.
Turning to `Cc1cc(C)n2ncc(C(=O)Nc3ccc(C)c(C)c3)c2n1`, the Potency result was “inactive”.
The result for `N#Cc1ccc(NC(=O)Nc2nnc(-c3ccncc3)s2)cc1` reads “inactive”; that for `N#Cc1nc(Nc2ccc3ccccc3c2)nc(NC2CCCC2)n1`, “inactive”; that for `COc1cc(O)c(C(CC(=O)N2CCCC(c3nc4ccccc4o3)C2)c2ccc3c(c2)OCO3)c(OC)c1` (stereo not given), “inactive”.
As to `O=C1CCc2cc(S(=O)(=O)Nc3ccc(Cl)c(Cl)c3)c(F)cc2N1`, the Potency result was “inactive”.
In the case of `CC(C)(C)N=Cc1c(-c2ccccc2)no[n+]1[O-]`, the Potency result is “inactive”.
